Laboratory results from PubChem BioAssay AID1159580 (chemical genetic matrix, 2015).
The campaign covered roughly 5,500 compounds. About 2,000 (36%) were called active. Roughly 18% stayed inconclusive and do not appear here. No stated cut-off is given here; in the data, active means normalized growth mostly below about 0.91 (no sharp cut-off); inconclusive means no clear call, values can overlap the other calls; inactive means mostly above about 0.92. The list shows a part of the results.

Assay: chemical genetic growth profiling, strain panel (AID 1159580);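 further: tested at 20 µM; growth read once vehicle control cultures reached saturation at 30 °C; 1 = growth at the plate median or of vehicle wells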
Conditions: growth OD

Measured: normalized growth

CN1CCCN=C1COC(=O)C(O)(c1ccccc1)C1CCCCC1 (configuration not stated)
inactive: S. cerevisiae deletion strains, locus YJR075W, strain HOC1, stronger effect = lower value 0.993 | S. cerevisiae deletion strains, locus YKL009W, strain mrt4, stronger effect = lower value 0.999 | S. cerevisiae deletion strains, locus YKL068W, stronger effect = lower value 0.989 | S. cerevisiae deletion strains, locus YKL085W, strain MDH1 (second series), stronger effect = lower value 1 | S. cerevisiae deletion strains, locus YKL085W, strain MDH1, stronger effect = lower value 1 | S. cerevisiae deletion strains, locus YKL160W, strain elf1, stronger effect = lower value 0.998 | S. cerevisiae deletion strains, locus YKL190W, strain CNB1, stronger effect = lower value 0.997 | S. cerevisiae deletion strains, locus YKR001C, strain vps1, stronger effect = lower value 0.975 | S. cerevisiae deletion strains, locus YKR026C, strain gcn3, stronger effect = lower value 0.997 | S. cerevisiae deletion strains, locus YKR091W, strain srl3, stronger effect = lower value 1 | S. cerevisiae deletion strains, locus YLL001W, strain dnm1, stronger effect = lower value 0.989 | S. cerevisiae deletion strains, locus YLL026W, stronger effect = lower value 0.991 | S. cerevisiae deletion strains, locus YLL041C, strain sdh2, stronger effect = lower value 0.998 | S. cerevisiae deletion strains, locus YLR027C, strain aat2, stronger effect = lower value 0.993 | S. cerevisiae deletion strains, locus YLR039C, strain RIC1, stronger effect = lower value 1.02 | S. cerevisiae deletion strains, locus YLR058C, strain SHM2, stronger effect = lower value 1.01 | S. cerevisiae deletion strains, locus YLR102C, strain apc9, stronger effect = lower value 0.993 | S. cerevisiae deletion strains, locus YLR113W, strain HOG1, stronger effect = lower value 1.01 | S. cerevisiae deletion strains, locus YLR221C, strain rsa3, stronger effect = lower value 0.992 | S. cerevisiae deletion strains, locus YLR258W, strain gsy2, stronger effect = lower value 1 | S. cerevisiae deletion strains, locus YLR262C, strain YPT6 (second series), stronger effect = lower value 0.988 | S. cerevisiae deletion strains, locus YLR262C, strain YPT6, stronger effect = lower value 1.02 | S. cerevisiae deletion strains, locus YLR268W, strain sec22, stronger effect = lower value 0.971 | S. cerevisiae deletion strains, locus YLR320W, strain mms22, stronger effect = lower value 1.01 | S. cerevisiae deletion strains, locus YLR330W, strain CHS5, stronger effect = lower value 1.01 | S. cerevisiae deletion strains, locus YLR342W, strain FKS1 (second series), stronger effect = lower value 1.02 | S. cerevisiae deletion strains, locus YLR342W, strain FKS1, stronger effect = lower value 1 | S. cerevisiae deletion strains, locus YLR357W, strain rsc2, stronger effect = lower value 0.976 | S. cerevisiae deletion strains, locus YLR370C, strain arc18, stronger effect = lower value 0.992 | S. cerevisiae deletion strains, locus YLR371W, strain rom2, stronger effect = lower value 0.993 | S. cerevisiae deletion strains, locus YLR384C, strain iki3, stronger effect = lower value 0.982 | S. cerevisiae deletion strains, locus YLR418C, strain cdc73, stronger effect = lower value 0.973 | S. cerevisiae deletion strains, locus YML016C, strain PPZ1, stronger effect = lower value 1.01 | S. cerevisiae deletion strains, locus YML032C, strain rad52, stronger effect = lower value 0.979 | S. cerevisiae deletion strains, locus YML120C, strain ndi1, stronger effect = lower value 1 | S. cerevisiae deletion strains, locus YML124C, strain tub3, stronger effect = lower value 0.992 | S. cerevisiae deletion strains, locus YMR058W, strain fet3, stronger effect = lower value 0.95 | S. cerevisiae deletion strains, locus YMR078C, strain ctf18, stronger effect = lower value 0.992 | S. cerevisiae deletion strains, locus YMR125W, strain sto1, stronger effect = lower value 0.992 | S. cerevisiae deletion strains, locus YMR129W, stronger effect = lower value 0.995 | S. cerevisiae deletion strains, locus YMR205C, strain PFK2, stronger effect = lower value 0.993 | S. cerevisiae deletion strains, locus YMR223W, strain ubp8, stronger effect = lower value 1 | S. cerevisiae deletion strains, locus YMR231W, strain pep5, stronger effect = lower value 0.99 | S. cerevisiae deletion strains, locus YMR263W, strain SAP30, stronger effect = lower value 1.01 | S. cerevisiae deletion strains, locus YMR307W, strain GAS1, stronger effect = lower value 1.03 | S. cerevisiae deletion strains, locus YNL067W, strain RPL9B, stronger effect = lower value 0.992 | S. cerevisiae deletion strains, locus YNL071W, strain lat1, stronger effect = lower value 0.994 | S. cerevisiae deletion strains, locus YNL128W, strain TEP1, stronger effect = lower value 1.01 | S. cerevisiae deletion strains, locus YNL153C, strain GIM3, stronger effect = lower value 1 | S. cerevisiae deletion strains, locus YNL183C, strain NPR1, stronger effect = lower value 0.947 | S. cerevisiae deletion strains, locus YNL209W, strain ssb2, stronger effect = lower value 0.99 | S. cerevisiae deletion strains, locus YNL233W, strain BNI4, stronger effect = lower value 0.998 | S. cerevisiae deletion strains, locus YNL248C, strain rpa49, stronger effect = lower value 0.993 | S. cerevisiae deletion strains, locus YNL250W, strain rad50, stronger effect = lower value 0.988 | S. cerevisiae deletion strains, locus YNL271C, strain bni1, stronger effect = lower value 0.987 | S. cerevisiae deletion strains, locus YNL298W, strain CLA4, stronger effect = lower value 0.994 | S. cerevisiae deletion strains, locus YNL307C, strain MCK1, stronger effect = lower value 0.981 | S. cerevisiae deletion strains, locus YNL322C, strain KRE1 (second series), stronger effect = lower value 1 | S. cerevisiae deletion strains, locus YNL322C, strain KRE1, stronger effect = lower value 1 | S. cerevisiae deletion strains, locus YNR049C, strain mso1, stronger effect = lower value 0.994 | S. cerevisiae deletion strains, locus YNR052C, strain pop2, stronger effect = lower value 0.999 | S. cerevisiae deletion strains, locus YOL006C, strain TOP1, stronger effect = lower value 1.04 | S. cerevisiae deletion strains, locus YOL012C, strain htz1 0.733 | S. cerevisiae deletion strains, locus YOL147C, strain pex11, stronger effect = lower value 0.99 | S. cerevisiae deletion strains, locus YOR001W, strain rrp6, stronger effect = lower value 1.01 | S. cerevisiae deletion strains, locus YOR061W, strain CKA2, stronger effect = lower value 1.01 | S. cerevisiae deletion strains, locus YOR069W, strain VPS5, stronger effect = lower value 1.01 | S. cerevisiae deletion strains, locus YOR070C, strain gyp1, stronger effect = lower value 1.01 | S. cerevisiae deletion strains, locus YOR080W, strain dia2, stronger effect = lower value 0.996 | S. cerevisiae deletion strains, locus YOR083W, strain WHI5, stronger effect = lower value 0.995 | S. cerevisiae deletion strains, locus YOR106W, strain vam3, stronger effect = lower value 1.01 | S. cerevisiae deletion strains, locus YOR136W, strain idh2, stronger effect = lower value 0.991 | S. cerevisiae deletion strains, locus YOR144C, strain elg1, stronger effect = lower value 0.991 | S. cerevisiae deletion strains, locus YOR184W, strain ser1, stronger effect = lower value 1 | S. cerevisiae deletion strains, locus YOR231W, strain MKK1, stronger effect = lower value 1 | S. cerevisiae deletion strains, locus YOR265W, strain rbl2, stronger effect = lower value 0.984 | S. cerevisiae deletion strains, locus YOR270C, strain vph1, stronger effect = lower value 1.02 | S. cerevisiae deletion strains, locus YOR290C, strain snf2, stronger effect = lower value 1.02 | S. cerevisiae deletion strains, locus YOR316C, strain cot1, stronger effect = lower value 1 | S. cerevisiae deletion strains, locus YPL051W, strain arl3, stronger effect = lower value 0.997 | S. cerevisiae deletion strains, locus YPL055C, strain LGE1, stronger effect = lower value 0.998 | S. cerevisiae deletion strains, locus YPL078C, strain atp4, stronger effect = lower value 0.998 | S. cerevisiae deletion strains, locus YPL106C, strain sse1, stronger effect = lower value 0.989 | S. cerevisiae deletion strains, locus YPL240C, strain hsp82, stronger effect = lower value 0.991 | S. cerevisiae deletion strains, locus YPL241C, strain CIN2, stronger effect = lower value 1.01 | S. cerevisiae deletion strains, locus YPL256C, strain CLN2, stronger effect = lower value 0.992 | S. cerevisiae deletion strains, locus YPR119W, strain clb2, stronger effect = lower value 0.993 | S. cerevisiae deletion strains, locus YPR141C, strain kar3, stronger effect = lower value 0.994 | S. cerevisiae deletion strains, locus YPR163C, strain tif3, stronger effect = lower value 0.991 | S. cerevisiae deletion strains, locus YPR167C, strain met16, stronger effect = lower value 0.987 | S. cerevisiae deletion strains, strain wtn01, stronger effect = lower value 0.966 | S. cerevisiae strains, strain wild type, stronger effect = lower value 1
